Experiments:
Settings in all cases: concentration: 1 μM,replicates: in singlicate; n = 1
STK36 = tested on: STK36
STK39 = tested on: STK39
SYK = tested on: SYK
SgK110 = tested on: SgK110
TAK1 = tested on: T1, TAK1
T1 construct: gene MAP3K7

TAOK1 = tested on: TAOK1
TAOK2 = tested on: TAOK2
TAOK3 = tested on: TAOK3
TBK1 = tested on: TBK1
TEC = tested on: TEC
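Further: KINOMEscan kinase panel screen.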

Row | SMILES | %Inh (STK36) [%] | %Inh (STK39) [%] | %Inh (SYK) [%] | %Inh (SgK110) [%] | %Inh (TAK1) [%] | %Inh (TAOK1) [%] | %Inh (TAOK2) [%] | %Inh (TAOK3) [%] | %Inh (TBK1) [%] | %Inh (TEC) [%]
1 | O=C(Nc1cccc(Oc2ccc3nccn3n2)c1)Nc1cccc(C(F)(F)F)c1 | 0 | 0 | 0 | 16 | 0 | 0 | 0 | 0 | 8 | 0
2 | CS(=O)c1ccc(-c2coc3ccc(-c4n[nH]c(=O)o4)cc23)cc1 (stereo not shown) | 0 | 19 | 0 | 0 | 30 | 0 | 3 | 0 | 20 | 0
3 | OCCn1cc(-c2cnc3nnn(Cc4ccc5ncccc5c4)c3n2)cn1 | 0 | 0 | 0 | 0 | 12 | 0 | 0 | 0 | 0 | 0
4 | C[C@@H](Oc1cc(-n2cnc3cc(-c4ccncc4)ccc32)sc1C(N)=O)c1ccccc1Cl [GSK479719] | 0 | 6 | 52 | 0 | 0 | 0 | 0 | 0 | 0 | 7
5 | Cc1n[nH]c2cc(Nc3ccnc(Nc4cccc(CN5CCOCC5)c4)n3)ccc12 [GW682569] | 9 | 16 | 34 | 0 | 57 | 0 | 0 | 0 | 63 | 0
6 | CCOC(=O)N1CCC(n2cnc(-c3ccc(F)cc3)c2-c2ccnc(N)n2)CC1 [SB-219952] | 47 | 46 | 13 | 0 | 42 | 0 | 3 | 0 | 16 | 0
7 | c1ccc(Oc2ccc(Nc3ccnc4ccc(-c5ccccn5)cc34)cc2)cc1 [GW407034] | 0 | 15 | 1 | 27 | 0 | 0 | 24 | 0 | 18 | 78

From paper PMC5540273 (PLoS ONE, 2017)
